# In PubChem BioAssay (NCI):
# Several values for one entry are separate records, joined by “and”; a condition that tells them apart may be missing. Equal values may be shown once. This is part of a sample that, as a whole, favours compounds with a hit. Of some 83,000 tested, about 20% had one in any assay.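 Cell lines were cultured in 96-well plates, exposed to a single compound concentration, and assessed for percent growth 48 hours later.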 A number with no mark means an inactive call. Activity calls are given as the source filed them. How the source made its calls: active means growth percent below 10; inactive means the rest.
# Tested on: MDA-MB-468 breast
# Experiment: NCI-60 one-dose screen, 48 h (100 = growth as untreated, 0 = no growth, -100 = all killed)
# Conditions: 10 µM unless noted
row,Compound,growth
1,O=C(O)c1cccc(Br)c1,104% and 101%
2,COC(=O)CC[C@@H]1O[C@@H](c2cccc(C(F)(F)F)c2)[C@@H](O)[C@H]1O,89%
3,COc1ccccc1/C=C/C(=O)Nc1ccc(F)cc1,105%
4,CC(C)C(C)(C)c1ccc(O)cc1,91.1%
5,O=C1C(SCc2ccccc2)=C(Cl)CN1c1ccccc1,79.7%
6,COc1ccc2c(c1)C(C)Cc1c(ncnc1-n1cnc3ccccc31)N2C (stereo not given),27.3%
7,C/C(=N\NC(=O)c1ccncc1)c1ccc(N)cc1,97.1%
8,NC(=S)N/N=C\c1nccc2c(N)cccc12,-18.6% (active)
9,COc1ccc(OC)c(/C=C/c2nc(SC)n(-c3ccc(Cl)cc3)n2)c1,25.2%
10,CC(=O)/C(=C\c1ccc(Cl)cc1)c1ccccc1,0.454% (active)
11,COc1cc(-c2nc3ccccc3o2)cc(CN2CCCCC2)c1O,67.1%
12,O=CN1N=C(c2cccc(Nc3ccnc4cc(Cl)ccc34)c2)CC1c1ccc(Cl)cc1 (stereo not given),-4.05% (active)
13,CC(C)c1nc(N(C)S(C)(=O)=O)nc(-c2ccc(F)cc2)c1/C=C/[C@@H](O)C[C@@H](O)CC(=O)O,99.4%
14,COc1ccc2c(c1)N(CCO)C1=C(C(=O)OC1)C2c1cccc(Br)c1 (stereo not given),12.9%
15,COc1ccc(/C=N/c2cc(C(C)(C)C)nn2-c2ccccc2)cc1,124%
16,CCNC(=S)n1nc(SC)c(C(=O)OCC)c1N,114%
17,C=CC(=O)Nc1ccc(Oc2nccc(Nc3nnc(-c4ccc(C)cc4)s3)n2)cc1,111%
18,COc1ncnc2c(-c3ccccc3)cn(COCc3ccccc3)c12,42.1%
19,O=C(CCn1c[n+](CC(=O)c2ccc(F)cc2)c2ccccc21)Nc1cccc2cccnc12,-15.5% (active)
20,CCOP(=O)(OCC)c1nc(-c2ccccc2)oc1NCc1cccnc1,114%

row,Compound,growth
1,COC(/C=C/c1ccc([N+](=O)[O-])cc1)OC,73.4%
2,C#C[C@]1(O)CC[C@H]2[C@@H]3CC=C4c5sc(Nc6ccncc6)nc5CC[C@]4(C)[C@H]3CC[C@@]21C,-26.2% (active)
3,CCN1CCN(c2nc(NNC(=O)c3ccc(OC)cc3)nc(N3CCN(C(c4ccccc4)c4ccccc4)CC3)n2)CC1,10.7%
4,N#CC1=C(c2ccc(Br)cc2)NC(SCC(=O)c2ccc(Br)cc2)NC1=O (stereo not given),113%
5,CCOC(=O)c1sc(-c2ccc(OS(=O)(=O)c3cccs3)c(C=O)c2)nc1C,-15.4% (active)
6,C=CCNCCC#N,98.1%
7,CCOC(=O)/C=C\C(=O)NC(N)=O,88.6%
8,O=C1C2=C(C(=O)c3c(O)cccc31)C(c1ccco1)c1sc(=O)[nH]c1S2 (stereo not given),7.85% (active)
9,CN1C(=O)N(c2ccccc2)C2N=C(N/N=C/c3ccccc3)SC21 (stereo not given),-11.5% (active)
10,COc1cc2c(=O)n(CCCn3ccnc3)c3c4cc5c(cc4ccc3c2cc1OC)OCO5,-37.3% (active)
11,Clc1ccc2c(NCCCNC3CCCCC3)ccnc2c1,85.3%
12,O=C1CCCN1C1CCN2CCCc3cccc1c32 (stereo not given),118%
13,COc1ccc(Nc2[nH]n(C3=Nc4ccccc4Sc4ccccc43)c(=O)c2C#N)cc1,-3.96% (active)
14,CC(=O)c1ccc(-n2cc(CN3CCN(c4cc5c(cc4F)c(=O)c(C(=O)O)cn5C4CC4)CC3)nn2)cc1,72.5%
15,C=C(C)[C@@H]1CC[C@]2(C)[C@H](C=CC3=C4C[C@@](C)(CO)CC[C@]4(C)CC[C@]32C)[C@@]1(C)CCCN,-62.1% (active)
16,O=[N+]([O-])c1ccc(N/N=C\c2cc(Br)ccc2O)nc1,-19.7% (active) and -13.5% (active)
17,Cc1c(C)c2c(c(C)c1NC(=O)/C=C\C(=O)O)CCC(C)(CCCC(C)CCCC(C)CCCC(C)C)O2 (stereo not given),-45.3% (active)
18,C#CC[C@@H]1C[C@]2(C)[C@H]3CC[C@@H]4[C@H]5C(C(=C)C)CC[C@]5(C(=O)NCCCN5CCN(CCCN)CC5)CC[C@@]4(C)[C@]3(C)CC[C@H]2C(C)(C)[C@H]1OC(C)=O (stereo not given in full),-76.5% (active)
19,COc1cc(C2CC(c3cccc(Nc4ccnc5cc(Cl)ccc45)c3)=NN2c2ccc(Cl)cc2)cc(OC)c1OC (stereo not given),74.4%
20,COc1cc2cc3c(nc2cc1OC)CCN3Cc1ccc(NC(=O)Nc2cc(C(F)(F)F)cc(C(F)(F)F)c2)cc1,52.9%
